A short description of assay [1]: Quantitative High-Throughput drug screen in 47 multiple myeloma cell lines against the NCATS MIPE library collection: Delta47_JCRB cell viability assay (AID 1918925; also: nearly all actives have a fitted effect of over 45% in size). The method in brief:
(§1)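 CellTiter-Glo luminescence (ATP) after 48 h compound exposure, 37C/5% CO2; 500 cells/well; MIPE 4.0 approved/investigational drugs pinned in; DMSO = 100%, media only = 0% viability.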

A short description of assay [2]: Quantitative High-Throughput drug screen in 47 multiple myeloma cell lines against the NCATS MIPE library collection: EJM_DSMZ cell viability assay (AID 1918926; also: nearly all actives have a fitted effect of over 30% in size). The method, boiled down: as §1
The nature of assay [3]: Quantitative High-Throughput drug screen in 47 multiple myeloma cell lines against the NCATS MIPE library collection: AMO1_DSMZ cell viability assay (AID 1918927; also: nearly all actives have a fitted effect of over 30% in size). The method in brief: as §1
A short description of assay [4]: Quantitative High-Throughput drug screen in 47 multiple myeloma cell lines against the NCATS MIPE library collection: ARP1_JJKsccF8 cell viability assay (AID 1918928; also: nearly all actives have a fitted effect of over 40% in size). The method in brief:
(§2)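 Each line was plated at 500 cells/well and treated 48 h with library drugs. Viability came from CellTiter-Glo luminescence relative to DMSO and cell-free medium controls.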

Assay [5] is described as follows: Quantitative High-Throughput drug screen in 47 multiple myeloma cell lines against the NCATS MIPE library collection: ARD_JJKsccE7 cell viability assay (AID 1918929). The method in brief:
as §1

Assay [6] is described as follows: Quantitative High-Throughput drug screen in 47 multiple myeloma cell lines against the NCATS MIPE library collection: Karpas620_DSMZ cell viability assay (AID 1918959). Also: nearly all actives have a fitted effect of over 30% in size. The method, boiled down:
(§3)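 Relative luminescence from CellTiter-Glo served as the viability signal, referenced to DMSO-treated (100%) and cell-free medium (0%) controls. Treatment lasted 48 hours at 37C with 500 cells per well.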

A short description of assay [7]: Quantitative High-Throughput drug screen in 47 multiple myeloma cell lines against the NCATS MIPE library collection: KMM1_JCRB cell viability assay (AID 1918960). Also: nearly all actives have a fitted effect of over 30% in size. The method in brief: as §2
Assay [8] is described as follows: Quantitative High-Throughput drug screen in 47 multiple myeloma cell lines against the NCATS MIPE library collection: Karpas417_ECACC cell viability assay (AID 1918961). The conditions noted are these: Karpas417 myeloma viability, CellTiter-Glo ATP luminescence, 48 h; viability (% of DMSO): at 45.8 µM (top of the series). The method in brief:
as §3
In general terms: ATP-based viability assays read luminescence as a measure of living cells.

Assay [9] in a line: Quantitative High-Throughput drug screen in 47 multiple myeloma cell lines against the NCATS MIPE library collection: KHM11_PLB cell viability assay (AID 1918962). Also: nearly all actives have a fitted effect of over 35% in size. The method, boiled down: as §3
A short description of assay [10]: Quantitative High-Throughput drug screen in 47 multiple myeloma cell lines against the NCATS MIPE library collection: JIM3_ECACC cell viability assay (AID 1918963; also: nearly all actives have a fitted effect of over 35% in size). The method in brief: as §3
Assay [11] in a line: Quantitative High-Throughput drug screen in 47 multiple myeloma cell lines against the NCATS MIPE library collection: JIM1_ECACC cell viability assay (AID 1918964). The method, boiled down:
as §1

Assay [12] is described as follows: Quantitative High-Throughput drug screen in 47 multiple myeloma cell lines against the NCATS MIPE library collection: INA6_PLB cell viability assay (AID 1918965; also: nearly all actives have a fitted effect of over 55% in size). The method in brief:
as §3

Assay [13] can be described thus: Quantitative High-Throughput drug screen in 47 multiple myeloma cell lines against the NCATS MIPE library collection: JJN3_DSMZ cell viability assay (AID 1918966; also: nearly all actives have a fitted effect of over 50% in size). The method in brief:
as §1

Assay [14] in a line: Quantitative High-Throughput drug screen in 47 multiple myeloma cell lines against the NCATS MIPE library collection: H1112_PLB cell viability assay (AID 1918967; also: nearly all actives have a fitted effect of over 30% in size). The method, boiled down: as §1
A short description of assay [15]: Quantitative High-Throughput drug screen in 47 multiple myeloma cell lines against the NCATS MIPE library collection: Karpas25_ECACC cell viability assay (AID 1918968; also: nearly all actives have a fitted effect of over 35% in size). The method, boiled down: as §1
Assay [16] in a line: Quantitative High-Throughput drug screen in 47 multiple myeloma cell lines against the NCATS MIPE library collection: KMS27_JCRB cell viability assay (AID 1918970). Also: nearly all actives have a fitted effect of over 30% in size. The method in brief: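 CellTiter-Glo luminescence after 48 h drug exposure at 37 °C; 500 cells/well, 1536-well format, pin-tool compound addition; DMSO = 100%, media-only = 0% viability.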
Assay [17] is described as follows: Quantitative High-Throughput drug screen in 47 multiple myeloma cell lines against the NCATS MIPE library collection: KMS12BM_JCRB cell viability assay (AID 1918971). Also: nearly all actives have a fitted effect of over 35% in size. The method in brief: as §3
Assay [18] can be described thus: Quantitative High-Throughput drug screen in 47 multiple myeloma cell lines against the NCATS MIPE library collection: KMS20_JCRB cell viability assay (AID 1918973). Also: nearly all actives have a fitted effect of over 45% in size. The method, boiled down: as §1
Assay [19] in a line: Quantitative High-Throughput drug screen in 47 multiple myeloma cell lines against the NCATS MIPE library collection: KMS12PE_JCRB cell viability assay (AID 1918972). Also: nearly all actives have a fitted effect of over 30% in size. The method in brief:
as §3

A short description of assay [20]: Quantitative High-Throughput drug screen in 47 multiple myeloma cell lines against the NCATS MIPE library collection: KMS21BM_JCRB cell viability assay (AID 1918974). The note with it: ATP luminescence, 48 h; viability: at 45.8 µM (top of the series) unless noted. The method in brief:
as §1

Inconclusive results are not listed. Activity calls are given as the source filed them. Calls follow the shape of the dose curve; as a rule, active = well fitted curve in the direction sought with a large enough effect; inconclusive = small, poorly fitted or top-dose-only effect, or another doubt; inactive = no such curve, though single readings can be large; an effect the other way counts as inactive or inconclusive.

This is an account of results in PubChem BioAssay (NCATS).
Potency is read from the fitted curve at half-maximal effect.

As for `CCCCOc1c(C(=O)c2c(F)cc(C)cc2F)cnc2n[nH]cc12`, the Potency is 2640 nM (active) in [1]; 2640 nM (active) in assay [2]; 1660 nM (active) in assay [3]; 4180 nM (active) in assay [4]; 2960 nM (active) in assay [5]; 7430 nM (active) in assay [6]. Besides, the Potency is 2350 nM (active) in assay [7]; 2350 nM (active) in [8]; 3720 nM (active) in [9]; 8330 nM (active) in assay [10]; 2960 nM (active) in assay [11]; 4180 nM (active) in assay [12]. Further, the Potency in [13] was 2350 nM (active); in assay [14] it was 4690 nM (active); in assay [15], 4690 nM (active); in [16] it was 3720 nM (active); in assay [17], 5260 nM (active); in [18], 4180 nM (active).
As to `O=C(Cc1ccc(-c2ccc(OCCN3CCOCC3)cc2)cn1)NCc1ccccc1`, the Potency in assay [1] is 26.4 nM (active); in [2], 66.2 nM (active); in assay [3], 13.2 nM (active); in [4], 16.6 nM (active); in assay [5] it was 16.6 nM (active); in assay [6] it was 4.2 nM (active). Further, the Potency in [7] was 11.8 nM (active); in assay [9], 469 nM (active); in assay [10], 16.6 nM (active); in [12], 16.6 nM (active); in assay [13], 132 nM (active); in assay [15], 41.8 nM (active). Moreover, the Potency in assay [17] is 37.2 nM (active); in assay [19] it was 14.8 nM (active).
Turning to `CN1CC[C@@H](c2c(O)cc(O)c3c(=O)cc(-c4ccccc4Cl)oc23)[C@@H](O)C1`, the Potency in [1] was 66.2 nM (active); in [2] it was 74.3 nM (active); in [3], 26.4 nM (active); in [4], 83.3 nM (active); in assay [5] it was 46.9 nM (active); in [6] it was 93.5 nM (active). In addition, the Potency in assay [7] is 59 nM (active); in assay [8], 18.7 nM (active); in assay [9], 23.5 nM (active); in assay [10], 83.3 nM (active); in assay [11], 23.5 nM (active); in assay [12], 41.8 nM (active). Moreover, the Potency in assay [13] was 74.3 nM (active); in [14], 132 nM (active); in assay [15], 83.3 nM (active); in [16], 93.5 nM (active); in [17], 132 nM (active); in [19] it was 132 nM (active). The Potency in assay [18] was 83.3 nM (active); in assay [20] it was 29.6 nM (active).
As for `CC(C)C[C@H](NC(=O)CNC(=O)c1cc(Cl)ccc1Cl)B(O)O`, the Potency was 46.9 nM (active) in assay [1]; 148 nM (active) in assay [2]; 46.9 nM (active) in assay [3]; 59 nM (active) in [4]; 74.3 nM (active) in assay [5]; 118 nM (active) in [6]. Also, the Potency was 66.2 nM (active) in assay [7]; 41.8 nM (active) in assay [8]; 46.9 nM (active) in assay [9]; 105 nM (active) in [10]; 105 nM (active) in assay [11]; 37.2 nM (active) in [12]. In addition, the Potency was 105 nM (active) in assay [13]; 105 nM (active) in [14]; 41.8 nM (active) in assay [15]; 118 nM (active) in [16]; 132 nM (active) in [17]; 74.3 nM (active) in assay [19]. Besides, in assay [18], the Potency is 132 nM (active).
For the molecule `O=C(c1ccc(Nc2nccc(-c3cc4ccccc4s3)n2)cc1)N1CCC(N2CCCC2)CC1`, the Potency in [1] was 2960 nM (active); in assay [2] it was 18700 nM (active); in assay [3], 7430 nM (active); in assay [4], 13200 nM (active); in assay [5] it was 9350 nM (active); in assay [6], 4180 nM (active). In addition, the Potency in [7] was 5900 nM (active); in assay [8], 2090 nM (active); in assay [9], 3720 nM (active); in assay [10], 3720 nM (active); in assay [11], 4690 nM (active); in assay [12], 1660 nM (active). Besides, the Potency is 16600 nM (active) in assay [13]; 7430 nM (active) in assay [14]; 4180 nM (active) in [16]; 13200 nM (active) in assay [17]; 1870 nM (active) in assay [19]; 1320 nM (active) in assay [18]. Also, the Potency in [20] is 5260 nM (active).
As for `C[C@@H](Oc1cc(-c2cnn(C3CCNCC3)c2)cnc1N)c1c(Cl)ccc(F)c1Cl`, the Potency in [1] is 2090 nM (active); in assay [2], 18700 nM (active); in assay [3], 18700 nM (active); in assay [4] it was 8330 nM (active); in assay [5], 11800 nM (active); in assay [6], 14800 nM (active). The Potency was 13200 nM (active) in [7]; 2640 nM (active) in [8]; 3720 nM (active) in assay [9]; 8330 nM (active) in assay [10]; 3720 nM (active) in assay [11]; 4690 nM (active) in assay [12]. The Potency was 8330 nM (active) in assay [13]; 2350 nM (active) in assay [15]; 26400 nM (active) in assay [16]; 16600 nM (active) in assay [17]; 6620 nM (active) in assay [19]; 8330 nM (active) in assay [20].
As to `COc1ccc(C=Cc2cc(OC)c(OC)c(OC)c2)cc1O`, the Potency entry in assay [1], in assay [2], in assay [3], in [4], in assay [6] and in assay [7] was “inactive” in each case. Besides, the Potency result in assay [9], in assay [10], in assay [12], in assay [15], in assay [16] and in assay [19] was “inactive” throughout. In addition, the Potency result in assay [20] is “inactive”.
`Cc1cc(Nc2cc(N3CCN(C)CC3)nc(C=Cc3ccccc3)n2)n[nH]1`: the Potency in [1] was 3820 nM (active); in [2], 38200 nM (active); in assay [3], 8550 nM (active); in [4], 4290 nM (active); in [5], 13600 nM (active); in assay [6] it was 12100 nM (active). In addition, the Potency was 7620 nM (active) in [10]; 4810 nM (active) in assay [11]; 3400 nM (active) in assay [12]; 30300 nM (active) in assay [13]; 8550 nM (active) in [15]; 15200 nM (active) in assay [16]. Also, the Potency is 48100 nM (active) in [17] and 4290 nM (active) in assay [18].
As for `Cc1cc(Nc2cc(NC(=O)c3c(Cl)cccc3Cl)ccn2)nc(N)n1`, the Potency in [1] was 18700 nM (active); in assay [2], 16600 nM (active); in assay [3], 187 nM (active); in assay [4] it was 296 nM (active); in [7] it was 418 nM (active); in [8], 2640 nM (active). The Potency is 8330 nM (active) in assay [9]; 469 nM (active) in [10]; 935 nM (active) in [12]; 743 nM (active) in assay [13]; 1050 nM (active) in assay [14]; 13200 nM (active) in assay [15]. The Potency is 264 nM (active) in assay [16]; 18700 nM (active) in assay [17]; 166 nM (active) in assay [19]; 10500 nM (active) in assay [18]; 418 nM (active) in assay [20].
